Screens as filed in PubChem BioAssay.
In the library only some 5.5% were active in any assay of this set; here they are far more common.
uPA generation – qHTS for Inhibitors of Cell Surface uPA Generation; AID 540303, 2011; Potency, µM (series often up to 38.3 µM), for inactives: at the top dose activity change, negative = inhibition, most hits filed as inhibitors; cell surface uPA generation assay, qHTS; 330,000 compounds, 0.31% hits; active = well fitted inhibition curve with a large enough effect; inconclusive = small, poorly fitted or top-dose-only effect; inactive = no such curve, though single readings can be large or run the other way; tested in mouse RAW 264.7 cells; note: % is set by controls: 0 for no effect and ±100 for the full control effect; nearly all actives have a fitted effect of over 55% in size
Gal4-VP16 FLuc – VP16 counterscreen qHTS for inhibitors of ROR gamma transcriptional activity. Drosophila S2 Gal4-VP16 UAS-luciferase, luminescence, 20 h. Potency, µM (top dose mostly 53.6 µM), inactives show at the top dose activity, negative = inhibition, actives largely listed as inhibitors. 310,000 compounds, 3.5% hits;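 note: Gal4-VP16 expression switched on by copper sulfate through the metallothionein promoter; % is set by controls: 0 for no effect and ±100 for the full control effect; nearly all actives have a fitted effect of over 50% in size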
Mito fusion yeast – qHTS Assay for Small Molecule Inhibitors of Mitochondrial Division or Activators of Mitochondrial Fusion; S. cerevisiae fusion-defective mutant growth rescue, CellTiterGlo 48 h; Potency, µM (doses to about 46.1 µM), for the others: at the top dose growth rescue (activation), actives largely listed as activators; 320,000 compounds, 0.23% hits; AID 485298, 2010; note: % of control where 0% means no effect; nearly all actives have a fitted effect of over 45% in size
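Growth-rescue viability read-out: after 48 h at the non-permissive 37C in glycerol/ethanol YPEG, yeast mitochondrial fusion mutants are measured by CellTiterGlo luminescence; compounds (23 nl pinned per well) restoring growth score as division inhibitors or fusion activators.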
a7 integrin act – qHTS for Activators of Integrin-Mediated Alleviation for Muscular Dystrophy; Potency, µM (top dose mostly 38.3 µM), for the others: at the top dose activation, hits mostly activators; alpha7betagal myoblasts, beta-gal FDG fluorescence, 48 h; 350,000 compounds, 0.064% hits;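 note: 100% = response of the positive control SU9516; nearly all actives have a fitted effect of over 60% in size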
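alpha7betagal+/- myoblasts (passage 13, 250/well) treated 48 h at 37C with compounds at 1:260 dilution of DMSO stock. Lysed, then beta-galactosidase activity read as FDG fluorescence (ex 480/em 540) after 30 min, with pre-read for autofluorescence.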
RORg inh – qHTS for inhibitors of ROR gamma transcriptional activity; Drosophila S2 Gal4-RORgamma UAS-luciferase reporter, 20 h; Potency, µM (titrated, usually from 53.6 µM), without a hit: top-dose activity change, negative = inhibition, usual class: inhibitors; 310,000 compounds, 5.4% hits; note: % is set by controls: 0 for no effect and ±100 for the full control effect; nearly all actives have a fitted effect of over 60% in size
Target sequence (P51450 whole entry, looked up, the tested form may be a part): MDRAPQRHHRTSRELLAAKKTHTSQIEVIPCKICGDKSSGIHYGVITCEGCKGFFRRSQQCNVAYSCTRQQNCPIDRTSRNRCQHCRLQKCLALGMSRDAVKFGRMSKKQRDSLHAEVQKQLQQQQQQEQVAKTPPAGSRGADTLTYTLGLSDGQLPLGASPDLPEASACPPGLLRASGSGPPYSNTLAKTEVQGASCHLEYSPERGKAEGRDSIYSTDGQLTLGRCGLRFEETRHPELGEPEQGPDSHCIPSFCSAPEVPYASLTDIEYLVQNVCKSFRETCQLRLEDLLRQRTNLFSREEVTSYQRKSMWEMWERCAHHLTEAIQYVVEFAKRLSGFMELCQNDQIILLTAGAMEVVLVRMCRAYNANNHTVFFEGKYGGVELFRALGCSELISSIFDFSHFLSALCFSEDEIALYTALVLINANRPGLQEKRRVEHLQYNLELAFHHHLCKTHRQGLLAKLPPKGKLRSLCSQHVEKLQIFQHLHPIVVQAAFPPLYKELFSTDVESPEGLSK
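Stably transfected Drosophila Schneider cells are the test system, with ROR gamma fused to Gal4 and luciferase under UAS control; luminescence is read after 20 hr of 700 uM copper sulfate induction at ambient temperature.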
Chronic BCR inh – qHTS Assay to Find Inhibitors of Chronic Active B-Cell Receptor Signaling. 340,000 compounds, 0.05% hits. AID 493014, 2011. ABC-DLBCL IkBa-CBG/CBR reporter, luminescence ratio, 4 h. Potency, µM (top dose mostly 46.1 µM), inactives show at the highest dose activity change, negative = inhibition, actives largely listed as inhibitors; active = well fitted inhibition curve with a large enough effect in the signal ratio, with a control signal flat, not every such curve was filed as active; inconclusive = small, poorly fitted or top-dose-only effect, or effect the other way, or a change in a side signal; the % refers to the signal ratio;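 note: plate controls were basal doxycycline-induced cells for no effect and cells given 10 µM MG132 for full effect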
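TMD8 human ABC-DLBCL cells with doxycycline-inducible IκBα–green luciferase fusion and unfused red luciferase, in 0.5% FBS medium; compounds up to 46 uM, 4 h at 37C. Green/red luminescence ratio, filter-overlap corrected, fitted to concentration-response curves.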
Numbers without * were called inactive; u = inconclusive; x = no result shown. Unless noted, calls come from the whole dose curve; as a rule, active = well fitted curve in the direction sought with a large enough effect; inconclusive = small, poorly fitted or top-dose-only effect, or another doubt; inactive = no such curve, though single readings can be large; an effect the other way counts as inactive or inconclusive. Potency is the fitted concentration of half-maximal effect.

SMILES	uPA generation	Gal4-VP16 FLuc	Mito fusion yeast	a7 integrin act	RORg inh	Chronic BCR inh
O=C(Nc1nccs1)c1ccc([N+](=O)[O-])cc1	-0.8%	-7.2%	-2.6%	-14.1%	8.91µM*	6.3%
CCCCCCCCCCCCOCCCN	x	-4.4%	x	x	16.8%	x
CCOC(=O)C(CCCOc1ccc(C(C)CC)cc1)C(=O)OCC (stereo not given)	6.0%	u	1.4%	-30.2%	2.82µM*	-0.4%
O=C(Cn1ccc2cc(S(=O)(=O)N3CCCCCC3)ccc21)NCc1cccc(Cl)c1	x	x	x	x	x	7.8%
CCN(Cc1nc2cc(Cl)ccc2c(=O)[nH]1)C(=O)c1nn(C)c(=O)c2ccccc12	-0.7%	x	-6.3%	-6.0%	x	-9.0%
CC1CCN(S(=O)(=O)c2cc(C(=O)NC3(C)CCS(=O)(=O)C3)ccc2Br)CC1 (stereo not given)	8.3%	x	-3.3%	-40.4%	x	-0.9%
O=C(Nc1cccc(-c2cccc(Cl)c2)c1)C1CCN(Cc2ccccn2)CC1	-5.6%	u	1.8%	0.0%	20µM*	u
Cc1[nH]nc2c1C(c1cc(Br)cs1)C(C#N)=C(N)O2 (stereo not given)	-11.9%	7.08µM*	-26.5%	-50.5%	0.708µM*	u
Cn1c(OCc2cccnc2)nc2c1c(=O)n(Cc1ccc(Br)cc1)c(=O)n2C	1.2%	u	14.2%	-6.1%	3.55µM*	-1.1%
CC(C)c1ccc2c(c1)CC[C@H]1[C@](C)(CN)CCC[C@]21C	-0.7%	u	x	x	11.2µM*	x
COc1cccc(C(=O)Nc2nnc(C(C)C)s2)c1	-7.2%	u	7.5%	3.8%	8.91µM*	u
COc1cc(SC)ccc1C(=O)OCC(=O)NCCC1=CCCCC1	0.4%	x	7.5%	-4.5%	x	-14.1%
COc1cc(OC)c(OC)cc1CN1CCN(C(=O)CC(C)C)CC1	-4.4%	1.0%	0.5%	13.2%	-21.1%	0.3%
O=C(NC(=S)Nc1ccccc1N1CCCCC1)c1cccs1	2.9%	u	2.5%	-5.4%	1.58µM*	0.9%
COC(=O)c1ccc(OCC2c3cc(OC)c(OC)cc3CCN2C(=O)c2cccc(C)c2)cc1 (stereo not given)	x	x	x	x	x	-3.8%
Cc1ccc(Cc2cnc(N3C(=N)SC(c4ccccc4)C3=O)s2)cc1 (stereo not given)	7.4%	3.98µM*	1.0%	-3.8%	11.2µM*	8.8%
CC(C)C[C@H](NC(=O)c1nc[nH]c1C(=O)NCc1ccc(CNC(=O)OC(C)(C)C)cc1)C(=O)OC(C)(C)C	u	u	-15.9%	-33.8%	12.6µM*	u
COc1ccc(-c2noc(CN3CCCCC3c3nccn3C)n2)cc1 (stereo not given)	1.5%	u	-12.0%	6.5%	3.55µM*	0.6%
Cc1ccc(C(=O)Nc2ccc(N3CCCCC3)cc2)cc1	-24.0%	x	x	x	x	-2.4%
COc1cccc(C2=CC(c3ccc(N(C)C)cc3)n3nnnc3N2)c1 (stereo not given)	-5.8%	4.1%	-2.7%	-24.0%	-37.9%	-9.9%
Cc1ccccc1NC(=S)NCc1ccc2c(c1)OCO2	2.0%	10µM*	-10.4%	-21.0%	2.51µM*	-0.5%
O=C(NC(=S)N1CCCCC1c1cccnc1)c1ccc(F)cc1 (stereo not given)	-2.6%	2.51µM*	-6.7%	2.7%	0.891µM*	-8.6%
O=C(CCSc1nnc(-c2ccccc2)o1)N1CCOCC1	-7.1%	-25.8%	-3.7%	18.6%	-19.1%	5.0%
O=C(N/N=C/c1cccc(C(F)(F)F)c1)c1ccccc1O	-0.4%	u	-4.1%	0.5%	10µM*	u
O=C(Nc1ccc([N+](=O)[O-])cc1)Nn1cnnc1	-5.7%	-5.8%	2.3%	14.4%	-12.4%	u
N#C/C(=C\c1c[nH]c2ccccc12)C(=O)Nc1ncc(Cc2ccc(Cl)cc2Cl)s1	-3.0%	2.24µM*	7.4%	-29.5%	1.41µM*	4.2%
CC1=NN(C(=O)CSCc2ccccc2)C(O)(c2ccc(F)cc2)C1 (stereo not given)	-0.7%	u	-2.3%	5.2%	7.08µM*	u
